# Reference: PubChem BioAssay (NCATS)
# Results filed as inconclusive are left out. Where a call stands in place of a potency, no number is given. Activity calls are given as the source filed them. Calls follow the shape of the dose curve; as a rule, active = well fitted curve in the direction sought with a large enough effect; inconclusive = small, poorly fitted or top-dose-only effect, or another doubt; inactive = no such curve, though single readings can be large; an effect the other way counts as inactive or inconclusive.
# Legend:
# [1] = target: Glutathione peroxidase 1 (Homo sapiens) (UniProt P07203); test: Primary qHTS Assay for Inhibitors of Recombinant Selenoprotein Glutathione Peroxidase 1 (GPX1) (AID 1845191); settings: recombinant GPX1, GR-coupled NADPH fluorescence, 15 min; series mostly up to 48.8 µM; also: nearly all actives have a fitted effect of over 65% in size
# Glutathione peroxidase 1 (Homo sapiens), sequence (P07203 whole entry, looked up): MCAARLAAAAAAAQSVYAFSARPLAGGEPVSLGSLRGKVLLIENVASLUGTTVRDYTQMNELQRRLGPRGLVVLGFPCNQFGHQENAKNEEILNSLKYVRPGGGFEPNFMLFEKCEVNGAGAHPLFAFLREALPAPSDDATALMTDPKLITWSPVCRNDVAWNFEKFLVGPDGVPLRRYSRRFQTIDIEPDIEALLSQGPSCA
# Procedure, shortened: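 10 nM GPX1 + cpd, 30 min RT; start w/ 1 mM GSH, 0.5 mM cumene hydroperoxide, 0.5 mM NADPH, 100 nM GR, 0.01% BSA; buffer 50 mM Tris-HCl pH 7.5, 2 mM EDTA, 150 mM NaCl; Fl 340/450, 0 & 15 min.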
# [2] = target: Phospholipid hydroperoxide glutathione peroxidase GPX4 (Homo sapiens) (UniProt P36969); test: Primary qHTS Assay for Inhibitors of Recombinant Selenoprotein Glutathione Peroxidase 4 (GPX4) (AID 1845192); settings: recombinant GPX4, GR-coupled NADPH fluorescence, 15 min; series mostly up to 50 µM; also: nearly all actives have a fitted effect of over 65% in size; also: potency is read from the fitted curve at half-maximal effect
# Phospholipid hydroperoxide glutathione peroxidase GPX4 (Homo sapiens), sequence (P36969 whole entry, looked up): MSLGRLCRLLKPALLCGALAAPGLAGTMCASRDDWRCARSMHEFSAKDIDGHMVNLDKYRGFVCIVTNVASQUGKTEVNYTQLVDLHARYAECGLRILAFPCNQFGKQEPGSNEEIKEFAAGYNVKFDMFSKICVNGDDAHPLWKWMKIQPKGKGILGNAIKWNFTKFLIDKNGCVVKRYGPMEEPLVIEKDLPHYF
# Procedure, shortened: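 NADPH consumption, followed by fluorescence at 340/450 nm between 0 and 15 min, reports GPX4 activity via coupled glutathione reductase (100 nM). Enzyme 200 nM was pre-exposed to compound 30 min; 0.5 mM cumene hydroperoxide and 1 mM GSH served as substrates.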
# [3] = target: Luciferin 4-monooxygenase (Photinus pyralis) (UniProt P08659); test: Primary firefly luciferase (FLuc) qHTS assay for identification of artifact compounds. (AID 1845220); settings: purified firefly luciferase, luminescence, 5 min; series mostly up to 54.1 µM; also: nearly all actives have a fitted effect of over 60% in size
# Procedure, shortened: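 FLuc 10 nM; luciferin 10 uM; ATP 10 uM; Tris-acetate pH 7.6, Mg-acetate 10 mM; 15 min RT preincubation; 5 min reaction; luminescence.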
# [4] = Primary fluorescence-based thiol-reactive (MSTI) qHTS assay for identification of artifact compounds. (AID 1845221); settings: MSTI thiol-reactivity probe, 1 h; series mostly up to 53.8 µM;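 also: thiol-reactive compounds lower the probe fluorescence signal; nearly all actives have a fitted effect of over 65% in size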
# Procedure, shortened: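 Reactivity toward the thiol probe MSTI (4 uM) is scored by fluorescence at Ex/Em 525/598 nm after 1 h at room temperature. Acetyl-MSTI and MSTI define the activity scale.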
# [5] = system: Nanoluciferase (engineered Oplophorus gracilirostris luciferase); test: Primary Nanoluciferase (NLuc) qHTS assay for identification of artifact compounds. (AID 1845222); settings: NLuc-conditioned medium, Nano-Glo luminescence, 5 min; series mostly up to 54.1 µM;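 also: NLuc secreted into diluted conditioned medium of S16 cells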
# Procedure, shortened: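 NLuc from S16 cell medium (1:55) plus test compounds, 15 min, room temperature. Luminescence after Nano-Glo (1:100) addition, 5 min.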
# [6] = Primary redox qHTS assay for identification of artifact compounds. (AID 1845223); settings: Amplex Red/HRP redox cycling with DTT, fluorescence; series mostly up to 53.8 µM
# Procedure, shortened: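 Amplex Red (25 uM) and HRP (250 mU/mL) in HBSS, with compounds for 15 min, then 250 uM DTT for 30 min, room temperature, dark. Fluorescence 525/598 nm read; normalized to DMSO and 10 uM DA3003; Hill fit.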
smiles,measurement,setting,value
CN(C)CCOC(c1ccc(Cl)cc1)c1ccccn1 (centres undefined),Potency,[1],inactive
same,Potency,[2],inactive
NCCNC(=O)c1ccc(Cl)cn1,Potency,[2],inactive
Oc1c(Cl)cc(Cl)c(Cl)c1Cc1c(O)c(Cl)cc(Cl)c1Cl,Potency,[2],25.5 µM (active)
FC(F)(F)C(F)(F)C(F)(F)C(F)(F)C(F)(F)C(F)(F)C(F)(F)C(F)(F)Br,Potency,[1],inactive
same,Potency,[2],inactive
O=C(CCCN1CC=C(n2c(=O)[nH]c3ccccc32)CC1)c1ccc(F)cc1,Potency,[1],inactive
same,Potency,[2],inactive
same,outcome,[3],inactive
same,outcome,[4],inactive
same,outcome,[5],inactive
same,outcome,[6],inactive
CC(=C(CCOC(=O)C(C)C)SSC(CCOC(=O)C(C)C)=C(C)N(C=O)Cc1cnc(C)nc1N)N(C=O)Cc1cnc(C)nc1N,Potency,[2],inactive
CC1=C(C(=O)O)N2C(=O)[C@@H](NC(=O)[C@H](N)c3ccccc3)[C@H]2SC1,Potency,[2],inactive
N#C/C(=C1\SCC(c2ccccc2Cl)S1)n1ccnc1 (centres undefined),Potency,[1],inactive
same,Potency,[2],inactive
CCN(CC)CCOc1ccccc1C(=O)CCc1ccccc1,Potency,[1],inactive
same,Potency,[2],inactive
CC(=O)O[C@]1(C(C)=O)CC[C@H]2[C@@H]3C=C(C)C4=CC(=O)CC[C@]4(C)[C@H]3CC[C@@]21C,Potency,[1],inactive
same,Potency,[2],inactive
CN1CCN(C2=Nc3ccccc3Sc3ccc(Cl)cc32)CC1,Potency,[2],inactive
Cc1c[nH]c2ccccc12,Potency,[1],inactive
same,Potency,[2],inactive
CC[C@H](c1ccc(O)cc1)[C@@H](CC)c1ccc(O)cc1,Potency,[1],inactive
same,Potency,[2],inactive
C#C[C@]1(O)CC[C@H]2[C@@H]3CCC4=Cc5oncc5C[C@]4(C)[C@H]3CC[C@@]21C,Potency,[1],inactive
same,Potency,[2],inactive
C#C[C@]1(O)CC[C@H]2[C@@H]3CCc4cc(OC)ccc4[C@H]3CC[C@@]21C,Potency,[1],inactive
same,Potency,[2],inactive
CC[N+](C)(CC)CCOC(=O)C(O)(c1ccccc1)C1CCCCC1 (centres undefined),Potency,[1],inactive
same,Potency,[2],inactive
OC[C@H]1O[C@@H](Oc2ccc(O)cc2)[C@H](O)[C@@H](O)[C@@H]1O,Potency,[1],inactive
same,Potency,[2],inactive
O=C(Nc1ccccc1)OCC(CN1CCCCC1)OC(=O)Nc1ccccc1 (centres undefined),Potency,[2],inactive
O=C1C(CCS(=O)c2ccccc2)C(=O)N(c2ccccc2)N1c1ccccc1 (centres undefined),Potency,[1],inactive
same,Potency,[2],inactive
Cc1ccc(O)c([C@H](CCN(C(C)C)C(C)C)c2ccccc2)c1,Potency,[1],inactive
same,Potency,[2],inactive
C=CCN1CCc2nc(N)sc2CC1,Potency,[2],inactive
CC(=O)OCC1=C(C(=O)O)N2C(=O)[C@@H](NC(=O)CSc3ccncc3)[C@H]2SC1,Potency,[2],inactive
CCCCc1cc2ccccc2c(OCCN(C)C)n1,Potency,[2],inactive
Clc1cccc(C(c2ccc3nc[nH]c3c2)n2ccnc2)c1 (centres undefined),Potency,[1],inactive
same,Potency,[2],inactive
CC(C)Nc1cccnc1N1CCN(C(=O)c2cc3cc(NS(C)(=O)=O)ccc3[nH]2)CC1,Potency,[1],inactive
same,Potency,[2],inactive
CNCCc1ccccn1,Potency,[1],inactive
same,Potency,[2],inactive
CC[C@]12CCCN3CCc4c(n(c5ccccc45)C(=O)C1)[C@@H]32,Potency,[1],inactive
same,Potency,[2],inactive
same,outcome,[3],inactive
same,outcome,[4],inactive
same,outcome,[5],inactive
same,outcome,[6],inactive
CN1CCC[C@@H]1CCO[C@](C)(c1ccccc1)c1ccc(Cl)cc1,Potency,[2],inactive
CCOC(=O)c1c(N)sc2c1CCN(Cc1ccccc1)C2,Potency,[2],inactive
C=C1c2cccc(O)c2C(O)=C2C(=O)[C@]3(O)C(O)=C(C(N)=O)C(=O)[C@@H](N(C)C)[C@@H]3[C@@H](O)[C@H]12,Potency,[2],11.2 µM (active)
C#C[C@]1(O)CC[C@H]2[C@@H]3[C@H](C)CC4=C(CCC(=O)C4)[C@H]3CC[C@@]21C,Potency,[1],inactive
same,Potency,[2],inactive
C/C=C/c1ccc(O)c(OC)c1,Potency,[1],inactive
same,Potency,[2],inactive
O[C@@H](c1cc(C(F)(F)F)nc2c(C(F)(F)F)cccc12)[C@H]1CCCCN1,Potency,[1],inactive
same,Potency,[2],inactive
N/C(=N\N=C\c1ccc(Cl)cc1)N/N=C/c1ccc(Cl)cc1,Potency,[1],inactive
same,Potency,[2],inactive
